# Data: PubChem BioAssay (EPA / NIEHS)
# Results filed as inconclusive are left out. Calls of active or inactive are those of the source. The calls were made as follows: active = hit-call score of the fitted dose curve at least 0.9, where 1 is the maximum; inconclusive = response in the unintended direction; inactive = score below 0.9.
# Tests used:
# [1] = molecular target: human Matrix Metalloproteinase-3 (MMP3), MMP3 (gene 4314) (UniProt P08254); assay: NVS_ENZ_hMMP3: NovaScreen (NVS) Enzymatic Assay for human Matrix Metalloproteinase-3 (MMP3) (AID 2283185)
# In short: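 Cell-free recombinant human MMP3 activity, fluorescence intensity read 1 h after dosing. Primary screen duplicate at 25 uM, actives retested in concentration series; loss of signal vs DMSO baseline.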
# [2] = molecular target: human NIMA (Never In Mitosis Gene A)-Related Kinase 2 (NEK2), NEK2 (gene 4751) (UniProt P51955); assay: NVS_ENZ_hNEK2: NovaScreen (NVS) Enzymatic Assay for human NIMA (Never In Mitosis Gene A)-Related Kinase 2 (NEK2) (AID 2283188)
# Chain of human NIMA (Never In Mitosis Gene A)-Related Kinase 2 (NEK2), NEK2 (gene 4751) (P51955 whole entry, looked up): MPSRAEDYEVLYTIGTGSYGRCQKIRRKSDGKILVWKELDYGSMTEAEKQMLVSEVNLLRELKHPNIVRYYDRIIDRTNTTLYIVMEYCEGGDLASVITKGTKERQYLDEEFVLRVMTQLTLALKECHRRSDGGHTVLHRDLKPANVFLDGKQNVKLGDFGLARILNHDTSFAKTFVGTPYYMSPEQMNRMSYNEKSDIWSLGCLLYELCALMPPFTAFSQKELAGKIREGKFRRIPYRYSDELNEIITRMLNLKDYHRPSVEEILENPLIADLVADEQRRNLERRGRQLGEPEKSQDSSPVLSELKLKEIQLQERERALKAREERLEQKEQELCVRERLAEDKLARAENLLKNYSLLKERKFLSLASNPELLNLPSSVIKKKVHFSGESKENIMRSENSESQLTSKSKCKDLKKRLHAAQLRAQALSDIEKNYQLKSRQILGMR
# In short: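 Cell-free NEK2 enzyme activity after 1 h exposure, read by fluorescence with electrophoretic mobility shift separating substrate and product. Primary screen in duplicate at 25 uM; actives then run as concentration series. Loss of signal versus DMSO scored.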
# [3] = molecular target: cAMP-dependent protein kinase catalytic subunit alpha (Homo sapiens) (UniProt P17612); assay: NVS_ENZ_hPKA: NovaScreen (NVS) Enzymatic Assay for human Protein Kinase A (PKA) (AID 2283192)
# In short: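 Recombinant human PKA with specific fluorescent substrate, product separated by electrophoretic mobility shift, read 1 h after dosing. Primary screen at 25 uM in duplicate; actives then run in concentration-response up to 50 uM, activity relative to DMSO.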
# [4] = molecular target: human Protein Phosphatase, Mg2+/Mn2+ Dependent 1A (PPM1A), PPM1A (gene 5494) (UniProt P35813); assay: NVS_ENZ_hPPM1A: NovaScreen (NVS) Enzymatic Assay for human Protein Phosphatase, Mg2+/Mn2+ Dependent 1A (PPM1A) (AID 2283198)
# Chain of human Protein Phosphatase, Mg2+/Mn2+ Dependent 1A (PPM1A), PPM1A (gene 5494) (P35813 whole entry, looked up): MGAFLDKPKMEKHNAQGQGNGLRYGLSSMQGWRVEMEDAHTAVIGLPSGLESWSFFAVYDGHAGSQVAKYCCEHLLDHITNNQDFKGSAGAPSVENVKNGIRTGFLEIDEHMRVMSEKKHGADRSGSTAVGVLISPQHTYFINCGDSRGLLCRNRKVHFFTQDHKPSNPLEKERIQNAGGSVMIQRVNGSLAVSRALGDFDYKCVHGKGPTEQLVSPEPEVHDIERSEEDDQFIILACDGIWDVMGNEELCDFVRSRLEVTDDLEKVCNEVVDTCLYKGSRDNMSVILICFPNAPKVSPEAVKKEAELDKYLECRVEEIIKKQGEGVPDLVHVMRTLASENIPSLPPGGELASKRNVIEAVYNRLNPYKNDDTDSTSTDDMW
# In short: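 Cell-free recombinant PPM1A phosphatase assay with fluorescent substrate, read 1 h after dosing by electrophoretic mobility shift. Chemicals screened in duplicate at 25 uM, then in concentration-response up to 50 uM; loss of activity versus DMSO.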
# [5] = molecular target: human p21 Activated Kinase 4 (PAK4), PAK4 (gene 10298) (UniProt O96013); assay: NVS_ENZ_hPAK4: NovaScreen (NVS) Enzymatic Assay for human p21 Activated Kinase 4 (PAK4) (AID 2283189)
# In short: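 Cell-free recombinant human PAK4 activity assay; fluorescent substrate and product separated by electrophoretic mobility shift, read 1 h after dosing. Initially tested in duplicate at 25 uM, relative to DMSO baseline.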
# PPP2CA (gene 5515) = PPP2CA (gene 5515) (UniProt P67775); assay: NVS_ENZ_hPPP2CA: NovaScreen (NVS) Enzymatic Assay for human Protein Phosphatase 2 Aatalytic subunit Alpha (PPP2CA) (AID 2283199)
# Chain of PPP2CA (gene 5515) (P67775 whole entry, looked up): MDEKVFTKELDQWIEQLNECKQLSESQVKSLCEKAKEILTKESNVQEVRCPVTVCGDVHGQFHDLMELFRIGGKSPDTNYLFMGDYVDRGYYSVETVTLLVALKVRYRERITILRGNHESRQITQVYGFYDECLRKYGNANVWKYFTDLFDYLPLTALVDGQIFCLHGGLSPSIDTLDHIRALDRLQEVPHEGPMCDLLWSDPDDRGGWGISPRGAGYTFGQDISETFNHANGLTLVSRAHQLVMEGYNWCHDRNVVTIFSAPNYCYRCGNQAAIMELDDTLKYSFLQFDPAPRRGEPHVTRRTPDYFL
# In short: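 Recombinant human PPP2CA with fluorescent substrate; product separated from substrate by electrophoretic mobility shift, read 1.33 h after dosing. Duplicate single-point at 25 uM, then singleton concentration-response up to 50 uM; loss of signal versus DMSO.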
# [6] = molecular target: Serine/threonine-protein phosphatase PP1-alpha catalytic subunit (Homo sapiens) (UniProt P62136); assay: NVS_ENZ_hPPP1CA: NovaScreen (NVS) Enzymatic Assay for human Protein Phosphatase 1 Aatalytic subunit Alpha (PPP1CA) (AID 2283200)
# Chain of Serine/threonine-protein phosphatase PP1-alpha catalytic subunit (Homo sapiens) (P62136 whole entry, looked up): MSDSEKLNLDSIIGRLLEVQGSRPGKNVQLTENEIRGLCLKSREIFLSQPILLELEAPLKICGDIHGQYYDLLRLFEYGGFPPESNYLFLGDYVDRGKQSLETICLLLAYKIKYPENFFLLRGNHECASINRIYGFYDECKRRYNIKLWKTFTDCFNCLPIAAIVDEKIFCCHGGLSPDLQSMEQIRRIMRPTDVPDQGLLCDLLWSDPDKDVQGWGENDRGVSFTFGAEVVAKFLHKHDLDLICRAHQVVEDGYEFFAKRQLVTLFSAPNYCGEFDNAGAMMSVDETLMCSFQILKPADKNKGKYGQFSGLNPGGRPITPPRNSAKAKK
# In short: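 Recombinant enzyme activity read by fluorescence with electrophoretic mobility shift separating substrate from product, 1.33 h after dosing; loss of signal vs DMSO baseline. Primary screen in duplicate at 25 uM; actives retested in concentration-response up to 50 uM.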
# [7] = molecular target: Tyrosine-protein phosphatase non-receptor type 11 (Homo sapiens) (UniProt Q06124); assay: NVS_ENZ_hPTPN11: NovaScreen (NVS) Enzymatic Assay for human Protein Tyrosine Phosphatase Non-receptor Type 11 (PTPN11) (AID 2283202)
# Chain of Tyrosine-protein phosphatase non-receptor type 11 (Homo sapiens) (Q06124 whole entry, looked up): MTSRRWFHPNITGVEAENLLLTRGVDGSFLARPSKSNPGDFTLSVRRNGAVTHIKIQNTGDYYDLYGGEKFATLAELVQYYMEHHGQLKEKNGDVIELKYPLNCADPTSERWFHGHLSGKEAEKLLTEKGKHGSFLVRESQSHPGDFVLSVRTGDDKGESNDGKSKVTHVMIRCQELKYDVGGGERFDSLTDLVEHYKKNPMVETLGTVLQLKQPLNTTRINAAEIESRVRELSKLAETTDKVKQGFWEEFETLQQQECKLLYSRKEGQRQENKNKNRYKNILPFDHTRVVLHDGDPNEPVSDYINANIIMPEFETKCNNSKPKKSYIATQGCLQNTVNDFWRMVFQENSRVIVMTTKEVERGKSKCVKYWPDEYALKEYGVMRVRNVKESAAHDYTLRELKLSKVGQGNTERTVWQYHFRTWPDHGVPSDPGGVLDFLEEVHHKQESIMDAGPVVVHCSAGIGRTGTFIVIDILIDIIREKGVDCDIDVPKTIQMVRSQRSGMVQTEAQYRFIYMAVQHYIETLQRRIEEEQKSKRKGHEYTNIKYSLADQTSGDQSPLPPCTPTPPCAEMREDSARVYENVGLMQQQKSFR
# In short: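 Recombinant human PTPN11 activity on a fluorescent substrate, with substrate/product separated by electrophoretic mobility shift; read 0.5 h after dosing, loss of signal vs DMSO. Duplicate 25 uM screen, then concentration-response up to 50 uM.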
# [8] = molecular target: Tyrosine-protein phosphatase non-receptor type 12 (Homo sapiens) (UniProt Q05209); assay: NVS_ENZ_hPTPN12: NovaScreen (NVS) Enzymatic Assay for human Protein Tyrosine Phosphatase Non-receptor Type 12 (PTPN12) (AID 2283204)
# In short: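 Single-concentration duplicates (25 uM) preceded singleton concentration-response up to 50 uM for chemicals passing threshold. Cell-free recombinant PTPN12 activity was read 1.33 h after dosing via fluorescence after mobility-shift separation; loss of signal versus DMSO.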
# [9] = molecular target: Tyrosine-protein phosphatase non-receptor type 13 (Homo sapiens) (UniProt Q12923); assay: NVS_ENZ_hPTPN13: NovaScreen (NVS) Enzymatic Assay for human Protein Tyrosine Phosphatase Non-receptor Type 13 (PTPN13) (AID 2283205)
# Chain of Tyrosine-protein phosphatase non-receptor type 13 (Homo sapiens) (Q12923 whole entry, looked up): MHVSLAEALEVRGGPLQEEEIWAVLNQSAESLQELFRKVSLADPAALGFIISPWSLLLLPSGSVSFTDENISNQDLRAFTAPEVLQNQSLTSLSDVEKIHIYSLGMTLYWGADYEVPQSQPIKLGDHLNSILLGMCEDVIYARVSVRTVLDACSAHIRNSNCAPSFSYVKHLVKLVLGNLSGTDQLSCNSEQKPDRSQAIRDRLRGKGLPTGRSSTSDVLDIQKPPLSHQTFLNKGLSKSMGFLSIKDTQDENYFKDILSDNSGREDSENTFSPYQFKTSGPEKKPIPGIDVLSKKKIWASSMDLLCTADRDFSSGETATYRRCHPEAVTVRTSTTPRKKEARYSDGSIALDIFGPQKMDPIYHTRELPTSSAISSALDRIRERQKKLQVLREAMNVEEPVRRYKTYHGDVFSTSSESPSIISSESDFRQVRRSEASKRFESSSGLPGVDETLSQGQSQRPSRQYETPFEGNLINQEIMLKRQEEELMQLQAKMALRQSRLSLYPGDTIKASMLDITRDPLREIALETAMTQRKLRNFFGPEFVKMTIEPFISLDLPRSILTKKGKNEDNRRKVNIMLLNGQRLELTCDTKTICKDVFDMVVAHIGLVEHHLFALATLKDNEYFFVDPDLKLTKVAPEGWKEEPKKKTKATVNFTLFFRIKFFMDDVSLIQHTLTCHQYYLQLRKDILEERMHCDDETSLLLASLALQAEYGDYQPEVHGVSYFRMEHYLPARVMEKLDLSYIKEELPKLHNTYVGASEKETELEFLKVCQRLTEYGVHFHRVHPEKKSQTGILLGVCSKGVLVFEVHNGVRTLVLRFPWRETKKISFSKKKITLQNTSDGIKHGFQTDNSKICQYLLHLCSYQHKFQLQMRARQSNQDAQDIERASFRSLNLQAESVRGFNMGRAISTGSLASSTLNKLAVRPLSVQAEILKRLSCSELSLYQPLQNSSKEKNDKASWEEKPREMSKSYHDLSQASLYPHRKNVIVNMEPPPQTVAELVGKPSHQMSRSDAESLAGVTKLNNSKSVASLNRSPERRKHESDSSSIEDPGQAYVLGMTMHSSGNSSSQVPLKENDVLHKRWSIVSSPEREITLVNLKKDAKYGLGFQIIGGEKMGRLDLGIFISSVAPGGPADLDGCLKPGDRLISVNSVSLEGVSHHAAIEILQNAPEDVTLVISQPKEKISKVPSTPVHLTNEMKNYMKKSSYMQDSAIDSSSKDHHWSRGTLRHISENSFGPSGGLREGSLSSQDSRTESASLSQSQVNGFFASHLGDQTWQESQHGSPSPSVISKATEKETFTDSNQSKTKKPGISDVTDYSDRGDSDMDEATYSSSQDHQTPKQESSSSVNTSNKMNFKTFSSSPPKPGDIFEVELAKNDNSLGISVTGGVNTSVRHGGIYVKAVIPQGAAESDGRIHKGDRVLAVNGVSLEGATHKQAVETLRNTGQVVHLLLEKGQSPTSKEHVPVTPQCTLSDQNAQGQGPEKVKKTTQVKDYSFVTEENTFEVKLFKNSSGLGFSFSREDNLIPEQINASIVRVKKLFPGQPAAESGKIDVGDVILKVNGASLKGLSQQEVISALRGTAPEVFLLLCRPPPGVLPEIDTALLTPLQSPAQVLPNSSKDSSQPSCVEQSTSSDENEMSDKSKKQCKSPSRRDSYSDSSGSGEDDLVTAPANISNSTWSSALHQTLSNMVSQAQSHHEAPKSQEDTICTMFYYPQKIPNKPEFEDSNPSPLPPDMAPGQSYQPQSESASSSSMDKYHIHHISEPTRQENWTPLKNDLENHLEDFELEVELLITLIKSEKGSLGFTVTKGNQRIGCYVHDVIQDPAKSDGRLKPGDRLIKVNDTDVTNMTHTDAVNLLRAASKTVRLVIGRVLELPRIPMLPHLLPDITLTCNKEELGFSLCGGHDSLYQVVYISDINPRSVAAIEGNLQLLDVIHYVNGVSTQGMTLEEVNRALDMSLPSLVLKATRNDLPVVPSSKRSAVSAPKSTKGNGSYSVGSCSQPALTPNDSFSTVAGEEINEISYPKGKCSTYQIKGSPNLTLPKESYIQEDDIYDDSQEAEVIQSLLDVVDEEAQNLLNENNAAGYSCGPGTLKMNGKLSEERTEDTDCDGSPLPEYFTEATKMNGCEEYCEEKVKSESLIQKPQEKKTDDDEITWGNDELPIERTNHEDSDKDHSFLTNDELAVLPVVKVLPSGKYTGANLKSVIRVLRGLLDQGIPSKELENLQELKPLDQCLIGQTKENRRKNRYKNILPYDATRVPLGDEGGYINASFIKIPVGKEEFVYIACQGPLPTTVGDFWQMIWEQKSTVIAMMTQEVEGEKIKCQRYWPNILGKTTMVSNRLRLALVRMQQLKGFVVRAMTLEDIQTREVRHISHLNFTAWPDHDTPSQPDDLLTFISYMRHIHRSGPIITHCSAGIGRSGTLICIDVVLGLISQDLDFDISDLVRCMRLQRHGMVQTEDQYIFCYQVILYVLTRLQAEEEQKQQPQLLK
# In short: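 Cell-free assay of recombinant human PTPN13 with a fluorescent substrate, product separated by electrophoretic mobility shift and read 0.5 h after dosing. Primary screen at 25 uM in duplicate, then concentration-response up to 50 uM. Loss of signal fitted against DMSO.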
# [10] = molecular target: human Phosphodiesterase 4A1 (PDE4A1), PDE4A (gene 5141) (UniProt P27815); assay: NVS_ENZ_hPDE4A1: NovaScreen (NVS) Enzymatic Assay for human Phosphodiesterase 4A1 (PDE4A1) (AID 2283191)
# In short: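 Cell-free recombinant human PDE4A1 with fluorescent substrate; product separated by electrophoretic mobility shift, 1 h. Screened at 25 uM, then up to 50 uM in concentration-response; loss of signal fitted against DMSO.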
# [11] = molecular target: human Phosphodiesterase 5 (PDE5), PDE5A (gene 8654) (UniProt O76074); assay: NVS_ENZ_hPDE5: NovaScreen (NVS) Enzymatic Assay for human Phosphodiesterase 5 (PDE5) (AID 2283194)
# In short: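 Recombinant human PDE5 with specific substrate, read 1 h after dosing by fluorescence with electrophoretic mobility-shift separation of substrate and product. Initial single-concentration duplicate screen at 25 uM, actives followed in concentration series; loss of activity versus DMSO.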
# [12] = molecular target: human Phosphoinositide 3-kinase alpha (PI3Ka), PIK3CA (gene 5290) (UniProt P42336); assay: NVS_ENZ_hPI3Ka: NovaScreen (NVS) Enzymatic Assay for human Phosphoinositide 3-kinase alpha (PI3Ka) (AID 2283196)
# In short: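 Chemicals were first screened at 25 uM in duplicate, then hits were run as concentration series up to 50 uM. Enzyme activity was measured by fluorescence after mobility-shift separation, with loss of signal relative to DMSO taken as activity.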
# [13] = molecular target: human Protein Tyrosine Phosphatase Non-receptor Type 1 (PTPN1), PTPN1 (gene 5770) (UniProt P18031); assay: NVS_ENZ_hPTPN1: NovaScreen (NVS) Enzymatic Assay for human Protein Tyrosine Phosphatase Non-receptor Type 1 (PTPN1) (AID 2283201)
# Chain of human Protein Tyrosine Phosphatase Non-receptor Type 1 (PTPN1), PTPN1 (gene 5770) (P18031 whole entry, looked up): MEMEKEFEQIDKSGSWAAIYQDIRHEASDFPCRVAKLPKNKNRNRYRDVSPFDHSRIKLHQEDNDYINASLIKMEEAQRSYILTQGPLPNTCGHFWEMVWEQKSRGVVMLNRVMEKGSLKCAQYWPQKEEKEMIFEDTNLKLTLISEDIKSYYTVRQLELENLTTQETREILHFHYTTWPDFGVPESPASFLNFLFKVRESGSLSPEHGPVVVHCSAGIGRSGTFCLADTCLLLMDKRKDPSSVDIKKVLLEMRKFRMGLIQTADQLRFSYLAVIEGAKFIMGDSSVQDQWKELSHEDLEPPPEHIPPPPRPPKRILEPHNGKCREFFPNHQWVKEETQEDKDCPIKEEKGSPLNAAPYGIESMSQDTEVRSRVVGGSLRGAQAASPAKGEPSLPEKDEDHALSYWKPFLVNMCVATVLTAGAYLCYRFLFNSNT
# In short: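 Cell-free fluorogenic-substrate activity assay on recombinant enzyme, read 1.33 h after dosing by fluorescence and electrophoretic mobility shift; loss of signal vs DMSO baseline. Primary screen in duplicate at 25 uM, hits then run in concentration-response up to 50 uM.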
compound,measurement,setting,value
O=[N+]([O-])c1ccccc1,outcome,[1],inactive
CCOc1ccc(C(C)(C)COCc2cccc(Oc3ccccc3)c2)cc1,outcome,[2],inactive
same,outcome,[3],inactive
same,outcome,[4],inactive
CC(C)(C)OOC(C)(C)C,outcome,[5],inactive
same,outcome,PPP2CA (gene 5515),inactive
same,outcome,[6],inactive
same,outcome,[7],inactive
same,outcome,[8],inactive
same,outcome,[9],inactive
CSC(C)(C)C=NO,outcome,[10],inactive
[N-]=[N+]=[N-],outcome,[11],inactive
Nc1cc2c3c(c1)C(c1ccccc1)=N[C@@H](NC(=O)c1cccnc1)C(=O)N3CC2,AC50,[11],17.9 µM (active)
CC1(C)CN=C(NN=C(/C=C/c2ccc(C(F)(F)F)cc2)/C=C/c2ccc(C(F)(F)F)cc2)NC1,AC50,[12],14.1 µM (active)
same,AC50,[7],13.4 µM (active)
ClC1=C(Cl)C2(Cl)C3C(Cl)C(Cl)CC3C1(Cl)C2(Cl)Cl (stereo not drawn),outcome,[12],inactive
same,outcome,[13],inactive
O=C(O)C(Cl)Cl,outcome,[4],inactive
ClC(Cl)(Cl)c1ccccc1,outcome,PPP2CA (gene 5515),inactive
CCOC(=O)c1ccccc1C(=O)OCC,outcome,[6],inactive
CC(C)(C)c1ccc(O)cc1,outcome,[6],inactive
O=c1ssc(Cl)c1Cl,outcome,[7],inactive
c1ccc(OP(Oc2ccccc2)Oc2ccccc2)cc1,outcome,[9],inactive
